Data reported in PubChem BioAssay (NCI).
The panel holds about 83,000 compounds, 20% with a hit somewhere; the sample as a whole holds those more often.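 Treatment: one concentration, 48 hours, 96-well format. Scoring: percent growth, with anything below 10 considered active.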 The source made the active and inactive calls.

Key:
Assay in all cases: NCI-60 one-dose screen, 48 h (100 = growth as untreated, 0 = no growth, -100 = all killed)
Conditions in all cases: 10 µM unless noted
EKVX NSCLC = test system: EKVX NSCLC
SN12C renal = test system: SN12C renal
UO-31 renal = test system: UO-31 renal
TK-10 renal = test system: TK-10 renal
ACHN renal = test system: ACHN renal
CAKI-1 renal = test system: CAKI-1 renal
A498 renal = test system: A498 renal
CCRF-CEM leukemia = test system: CCRF-CEM leukemia
MOLT-4 leukemia = test system: MOLT-4 leukemia
SR leukemia = test system: SR leukemia
RPMI-8226 leukemia = test system: RPMI-8226 leukemia
OVCAR-8 ovarian = test system: OVCAR-8 ovarian
OVCAR-5 ovarian = test system: OVCAR-5 ovarian
OVCAR-4 ovarian = test system: OVCAR-4 ovarian
SK-OV-3 ovarian = test system: SK-OV-3 ovarian
IGROV1 ovarian = test system: IGROV1 ovarian
OVCAR-3 ovarian = test system: OVCAR-3 ovarian
NCI/ADR-RES ovarian = test system: NCI/ADR-RES ovarian

Measured: growth

CC1(O)CC(c2nc(-c3ccc4ccc(-c5ccccc5)nc4c3)c3c(N)nccn23)C1 (stereo unspecified)
active: UO-31 renal 6.56% | A498 renal -3.83%
inactive: EKVX NSCLC 58.8% | SN12C renal 41.7% | TK-10 renal 42.6% | ACHN renal 31.7% | CAKI-1 renal 10.1% | CCRF-CEM leukemia 27.1% | MOLT-4 leukemia 12.9% | SR leukemia 33.9% | RPMI-8226 leukemia 31.8% | OVCAR-8 ovarian 39% | OVCAR-5 ovarian 41.3% | OVCAR-4 ovarian 33.1% | SK-OV-3 ovarian 13.5% | IGROV1 ovarian 40.1% | OVCAR-3 ovarian 56.6% | NCI/ADR-RES ovarian 41%

Cc1ncc(-c2ccnc(Nc3ccc(S(C)(=O)=O)cc3)n2)n1C(C)C
inactive: SK-OV-3 ovarian 11.6%
active: EKVX NSCLC -10.5% | SN12C renal 0.723% | UO-31 renal -9.24% | TK-10 renal -3.89% | ACHN renal 0.0849% | CAKI-1 renal 9.99% | A498 renal -42.6% | CCRF-CEM leukemia 4.05% | MOLT-4 leukemia -32.6% | SR leukemia -18.3% | RPMI-8226 leukemia -0.427% | OVCAR-8 ovarian 6.22% | OVCAR-5 ovarian -0.123% | OVCAR-4 ovarian 3.33% | IGROV1 ovarian -10.8% | OVCAR-3 ovarian 8.42% | NCI/ADR-RES ovarian 1.79%

Cc1cc(Nc2ncc(Cl)c(Nc3ccccc3S(=O)(=O)C(C)C)n2)c(OC(C)C)cc1C1CCNCC1
active: EKVX NSCLC -87.6% | SN12C renal -87.2% | UO-31 renal -96.4% | TK-10 renal -96.1% | ACHN renal -100% | CAKI-1 renal -99.5% | CCRF-CEM leukemia -47.5% | MOLT-4 leukemia -59.9% | SR leukemia -44.7% | RPMI-8226 leukemia -56.7% | OVCAR-8 ovarian -67.2% | OVCAR-5 ovarian -96.6% | OVCAR-4 ovarian -89.2% | SK-OV-3 ovarian -32.2% | IGROV1 ovarian -72.2% | OVCAR-3 ovarian -96.4% | NCI/ADR-RES ovarian -60.6%
inactive: A498 renal 40.2%

CO[C@@H](C(=O)N1Cc2[nH]nc(NC(=O)c3ccc(N4CCN(C)CC4)cc3)c2C1)c1ccccc1
inactive: EKVX NSCLC 59.3% | SN12C renal 26.8% | UO-31 renal 50.7% | ACHN renal 41.9% | CAKI-1 renal 17.3% | CCRF-CEM leukemia 51.5% | MOLT-4 leukemia 31% | RPMI-8226 leukemia 44% | OVCAR-3 ovarian 40.6% | NCI/ADR-RES ovarian 81.7%
active: TK-10 renal 9.33% | A498 renal -37% | SR leukemia -1.07% | OVCAR-8 ovarian 5.58% | OVCAR-5 ovarian 4.9% | OVCAR-4 ovarian 9.35% | SK-OV-3 ovarian 7.44% | IGROV1 ovarian -16.1%

Cc1nc(N)sc1-c1ccnc(Nc2ccc(N3CCOCC3)cc2)n1
inactive: EKVX NSCLC 71.7% | SN12C renal 49.8% | UO-31 renal 19.7% | TK-10 renal 39.9% | ACHN renal 29.7% | CAKI-1 renal 20.8% | A498 renal 32.6% | CCRF-CEM leukemia 23% | MOLT-4 leukemia 13.8% | RPMI-8226 leukemia 31.4% | OVCAR-8 ovarian 34.2% | OVCAR-5 ovarian 42.8% | OVCAR-4 ovarian 53.7% | IGROV1 ovarian 12.3% | OVCAR-3 ovarian 59.6% | NCI/ADR-RES ovarian 61.4%
active: SR leukemia 2.59% | SK-OV-3 ovarian 8.94%

Cc1cc(-c2cc(O)ccc2Cl)cc2nnc(Nc3ccc(OCCN4CCCC4)cc3)nc12
active: EKVX NSCLC -81.1% | SN12C renal -79.2% | UO-31 renal -87.3% | TK-10 renal -82.1% | ACHN renal -92.7% | CAKI-1 renal -83% | A498 renal -68.9% | CCRF-CEM leukemia -51.9% | MOLT-4 leukemia -42.9% | SR leukemia -35% | RPMI-8226 leukemia -43.9% | OVCAR-8 ovarian -63.6% | OVCAR-5 ovarian -83.5% | OVCAR-4 ovarian -81.9% | SK-OV-3 ovarian -77.7% | IGROV1 ovarian -60.2% | OVCAR-3 ovarian -79.7% | NCI/ADR-RES ovarian -69.3%

O=C(c1ccc(F)c(F)c1Nc1ccc(I)cc1F)N1CC(O)([C@@H]2CCCCN2)C1
active: UO-31 renal -9.6% | A498 renal -71.2% | MOLT-4 leukemia 4.19% | SR leukemia -15.2% | OVCAR-5 ovarian 7.14% | IGROV1 ovarian 2.25%
inactive: EKVX NSCLC 24.4% | SN12C renal 34% | TK-10 renal 11.6% | ACHN renal 18.2% | CAKI-1 renal 21.9% | CCRF-CEM leukemia 39.7% | RPMI-8226 leukemia 26.7% | OVCAR-8 ovarian 47.9% | OVCAR-4 ovarian 27.8% | SK-OV-3 ovarian 29.2% | OVCAR-3 ovarian 58.7% | NCI/ADR-RES ovarian 39.7%

C[C@@H](Nc1cc(F)cc(F)c1)c1cc(C(=O)N(C)C)cc2c(=O)cc(N3CCOCC3)oc12
active: A498 renal -38.1% | SK-OV-3 ovarian 3.43% | IGROV1 ovarian -13.3%
inactive: EKVX NSCLC 68.2% | SN12C renal 52.1% | UO-31 renal 24.2% | TK-10 renal 32.8% | ACHN renal 49.9% | CAKI-1 renal 33.6% | CCRF-CEM leukemia 70.3% | MOLT-4 leukemia 25.3% | SR leukemia 53.5% | RPMI-8226 leukemia 84.4% | OVCAR-8 ovarian 57.9% | OVCAR-5 ovarian 54.5% | OVCAR-4 ovarian 88.2% | OVCAR-3 ovarian 40% | NCI/ADR-RES ovarian 85.4%

O=C1NC(=O)[C@@H](c2cn3c4c(cccc24)CCC3)[C@@H]1c1c[nH]c2ccccc12
inactive: EKVX NSCLC 31.4% | SN12C renal 31.1% | UO-31 renal 45.9% | TK-10 renal 43% | ACHN renal 35.7% | CAKI-1 renal 27% | A498 renal 11.8% | CCRF-CEM leukemia 20.9% | MOLT-4 leukemia 18.6% | SR leukemia 13.8% | RPMI-8226 leukemia 22.8% | OVCAR-8 ovarian 11.3% | OVCAR-5 ovarian 48% | OVCAR-4 ovarian 55.4% | IGROV1 ovarian 27.7% | OVCAR-3 ovarian 18.4%
active: SK-OV-3 ovarian -0.0481% | NCI/ADR-RES ovarian 9.44%

O=C(NOCCO)c1cc(CN2OCCCC2=O)c(F)c(F)c1Nc1ccc(I)cc1F
inactive: EKVX NSCLC 46% | SN12C renal 49.5% | UO-31 renal 15% | TK-10 renal 36.4% | ACHN renal 49.5% | CAKI-1 renal 40.8% | CCRF-CEM leukemia 101% | MOLT-4 leukemia 76.6% | SR leukemia 65.6% | RPMI-8226 leukemia 78.8% | OVCAR-8 ovarian 52.1% | OVCAR-5 ovarian 20.2% | OVCAR-4 ovarian 64.5% | SK-OV-3 ovarian 52.3% | IGROV1 ovarian 21.2% | OVCAR-3 ovarian 103% | NCI/ADR-RES ovarian 58.1%
active: A498 renal -33%

CC(C)Nc1cc(-c2c[nH]c(C(=O)N[C@H](CO)c3cccc(Cl)c3)c2)c(Cl)cn1
active: A498 renal 4.24%
inactive: EKVX NSCLC 38.9% | SN12C renal 52.2% | UO-31 renal 18.2% | TK-10 renal 16.2% | ACHN renal 31% | CAKI-1 renal 35.3% | CCRF-CEM leukemia 26.1% | MOLT-4 leukemia 12.6% | SR leukemia 23.9% | RPMI-8226 leukemia 21.8% | OVCAR-8 ovarian 35% | OVCAR-5 ovarian 19.5% | OVCAR-4 ovarian 42.2% | SK-OV-3 ovarian 23.3% | IGROV1 ovarian 18.4% | OVCAR-3 ovarian 75.9% | NCI/ADR-RES ovarian 47.9%

Cn1ccnc1C(=O)/C=C/c1ccc(CC(=O)Nc2ccc(S(F)(F)(F)(F)F)cc2)cc1
inactive: A498 renal 13.5% | OVCAR-4 ovarian 17.5% | SK-OV-3 ovarian 18.4%
active: EKVX NSCLC -27.4% | SN12C renal -11.8% | UO-31 renal -90.5% | TK-10 renal 5.88% | ACHN renal -21.6% | CAKI-1 renal -31.4% | CCRF-CEM leukemia 8.93% | MOLT-4 leukemia -10.5% | SR leukemia 0.968% | RPMI-8226 leukemia -18.8% | OVCAR-8 ovarian -14.1% | OVCAR-5 ovarian -38.1% | IGROV1 ovarian -17.5% | OVCAR-3 ovarian 6.7% | NCI/ADR-RES ovarian 7.59%

CCc1cnn2c(NCc3ccc[n+]([O-])c3)cc(N3CCCC[C@H]3CCO)nc12
active: EKVX NSCLC -11.2% | SN12C renal 4.31% | UO-31 renal -7.4% | TK-10 renal -16% | ACHN renal 2.95% | CAKI-1 renal 6.71% | A498 renal -60.4% | CCRF-CEM leukemia -0.938% | MOLT-4 leukemia -9.3% | SR leukemia -17.3% | RPMI-8226 leukemia -16.2% | OVCAR-8 ovarian -6.3% | OVCAR-5 ovarian 4.89% | OVCAR-4 ovarian -9.21% | SK-OV-3 ovarian -17.8% | IGROV1 ovarian 5.6% | NCI/ADR-RES ovarian -0.875%
inactive: OVCAR-3 ovarian 12.3%

Cn1cc(-c2ccc(F)c(C(F)(F)F)c2)nc1C1CCN(c2ncnc3[nH]ncc23)CC1
inactive: EKVX NSCLC 88% | SN12C renal 63.7% | UO-31 renal 63.8% | TK-10 renal 66.6% | ACHN renal 73.4% | CAKI-1 renal 62.2% | A498 renal 66.5% | CCRF-CEM leukemia 72.4% | MOLT-4 leukemia 65.5% | SR leukemia 55.4% | RPMI-8226 leukemia 82.3% | OVCAR-8 ovarian 47.8% | OVCAR-5 ovarian 85.8% | OVCAR-4 ovarian 80.4% | SK-OV-3 ovarian 55.5% | IGROV1 ovarian 55.2% | OVCAR-3 ovarian 89.6% | NCI/ADR-RES ovarian 61.2%

N[C@@H]1CCCN(c2c(/C=C3\SC(=O)NC3=O)cccc2-c2ccccc2)C1
inactive: EKVX NSCLC 62.6% | SN12C renal 65% | UO-31 renal 31.9% | TK-10 renal 78.6% | ACHN renal 73.2% | CAKI-1 renal 73.6% | A498 renal 75% | CCRF-CEM leukemia 55.3% | MOLT-4 leukemia 31.1% | SR leukemia 22.1% | RPMI-8226 leukemia 13% | OVCAR-8 ovarian 61.1% | OVCAR-5 ovarian 64.4% | OVCAR-4 ovarian 11.4% | SK-OV-3 ovarian 63.6% | IGROV1 ovarian 66.7% | OVCAR-3 ovarian 54.2% | NCI/ADR-RES ovarian 88.1%

COC(=O)[C@@H](OC)[C@@H]1Cc2cc3cc(OC4CC(OC5CC(O)C(O)C(C)O5)C(O)C(C)O4)c(C)c(O)c3c(O)c2C(=O)[C@H]1OC1CC(OC2CC(OC3CC(C)(O)C(O)C(C)O3)C(O)C(C)O2)C(O)C(C)O1 (stereo partly specified)
inactive: TK-10 renal 13.7% | CAKI-1 renal 14.8% | OVCAR-8 ovarian 10.2% | OVCAR-5 ovarian 18.8% | SK-OV-3 ovarian 21% | IGROV1 ovarian 28% | NCI/ADR-RES ovarian 42.7%
active: EKVX NSCLC 9.91% | SN12C renal 9.04% | UO-31 renal -9.9% | ACHN renal 4.79% | A498 renal -42.9% | CCRF-CEM leukemia 2.91% | MOLT-4 leukemia -9.54% | SR leukemia 4.74% | RPMI-8226 leukemia -17.5% | OVCAR-4 ovarian 3.96% | OVCAR-3 ovarian 6.49%

CCN(CC)Cc1cc(Nc2cc(C(F)(F)F)c(C#N)c3nc4ccccc4n23)ccc1O
inactive: EKVX NSCLC 15.8% | TK-10 renal 10.6% | SR leukemia 12.8% | OVCAR-5 ovarian 31% | OVCAR-4 ovarian 14.2% | IGROV1 ovarian 28.9% | OVCAR-3 ovarian 10.9%
active: SN12C renal 5.86% | UO-31 renal -17.4% | ACHN renal 4.68% | CAKI-1 renal 6.96% | A498 renal -14.2% | CCRF-CEM leukemia 5.56% | MOLT-4 leukemia 4.11% | RPMI-8226 leukemia 0.326% | OVCAR-8 ovarian 9.84% | SK-OV-3 ovarian -10.8% | NCI/ADR-RES ovarian 6.79%
